Test results reported in the supplement of paper PMC12494721.
Structures can show the parent of a compound that is named as a salt.

What was measured:
Conditions in all cases: incubation time: 27 h, anaerobic, 37 °C;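 for the amine columns active = adjusted P below 0.05 in both replicates with a change the same way and a mean fold change under 0.8 or over 1.25; inactive = the rest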
[1] = system: Clostridium sporogenes DSM 1664; assay: growth (OD595) fold change vs plate DMSO controls (fold change (ratio)); higher = more growth
In short: (§1)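 Each value is the mean of 2 biological replicates, and fold changes above 1.5 were set to NA. The underlying readings were taken at 595 nm from shaken anaerobic mGAM cultures in 96-well plates after 27 h at 37 °C. They were blank-subtracted, corrected for compound background using 20 µM compound solutions in water, and converted to OD with a calibration factor of 5. Growth is the fold change relative to the median of the plate DMSO controls.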

[2] = system: Escherichia coli IAI1; assay: as above
In short: as §1

[3] = system: Klebsiella aerogenes DSM 30053; assay: as above
In short: as §1

[4] = system: Ruminococcus gnavus DSM 108212; assay: as above
In short: as §1

[5] = system: Klebsiella aerogenes DSM 30053; assay: fold change of Histamine concentration vs plate DMSO controls (fold change (ratio)); higher = more amine produced, active = hit call of the paper (significant change in both replicates, either direction)
In short: (§2)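 Each value is the fold change relative to DMSO-only wells on the same plate. Four gut bacterial strains were grown anaerobically in mGAM at 37 °C for 27 h in 80 µL wells, starting at OD 0.1 before a 1:1 dilution, with compounds at 20 µM final (sweeteners 50 µM). Whole cultures were extracted with cold acetonitrile/methanol containing 0.1% formic acid, centrifuged, and amines were quantified by LC–triple-quadrupole MS (dynamic MRM) against external calibration curves with within-batch drift correction. Values are means of 2 biological replicates.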

[6] = system: Clostridium sporogenes DSM 1664; assay: fold change of Tryptamine concentration vs plate DMSO controls (fold change (ratio)); higher = more amine produced, active = hit call of the paper (significant change in both replicates, either direction)
In short: as §2

[7] = system: Ruminococcus gnavus DSM 108212; assay: as above
In short: as §2

[8] = system: Escherichia coli IAI1; assay: fold change of Putrescine concentration vs plate DMSO controls (fold change (ratio)); higher = more amine produced, active = hit call of the paper (significant change in both replicates, either direction)
In short: as §2

[9] = system: Klebsiella aerogenes DSM 30053; assay: as above
In short: as §2

[10] = system: Escherichia coli IAI1; assay: fold change of Cadaverine concentration vs plate DMSO controls (fold change (ratio)); higher = more amine produced, active = hit call of the paper (significant change in both replicates, either direction)
In short: as §2

[11] = system: Klebsiella aerogenes DSM 30053; assay: as above
In short: as §2

[12] = system: Ruminococcus gnavus DSM 108212; assay: fold change of 2-Phenylethylamine concentration vs plate DMSO controls (fold change (ratio)); higher = more amine produced, active = hit call of the paper (significant change in both replicates, either direction)
In short: as §2

Row | SMILES | growth [1] | growth [2] | growth [3] | growth [4] | fold change of Histamine concentration [5] | fold change of Tryptamine concentration [6] | fold change of Tryptamine concentration [7] | fold change of Putrescine concentration [8] | fold change of Putrescine concentration [9] | fold change of Cadaverine concentration [10] | fold change of Cadaverine concentration [11] | fold change of 2-Phenylethylamine concentration [12]
1 | CC1=C(C(=O)O)N2C(=O)[C@@H](NC(=O)[C@H](N)c3ccc(O)cc3)[C@H]2SC1 [Cefadroxil] (20 µM) | 0.898 | 1.03 | 1 | 1.08 | 1.08 (inactive) | 0.974 (inactive) | 1 (inactive) | 1.03 (inactive) | 1.01 (inactive) | 1.02 (inactive) | 0.996 (inactive) | 1.03 (inactive)
2 | COCC1=C(C(=O)OC(C)OC(=O)OC(C)C)N2C(=O)[C@@H](NC(=O)/C(=N\OC)c3csc(N)n3)[C@H]2SC1 (some centres not stated) [Cefpodoxime proxetil] (20 µM) | 1.05 | 1.01 | 1.04 | 1.18 | 1.06 (inactive) | 0.946 (inactive) | 0.622 (inactive) | 0.972 (inactive) | 1.03 (inactive) | 1.43 (active) | 0.986 (inactive) | 0.605 (inactive)
3 | C[C@]12CC[C@@H]3c4ccc(O)cc4CC[C@H]3[C@@H]1C[C@@H](O)[C@@H]2O [Estriol] (20 µM) | 1.12 | 0.963 | 1.17 | 1.15 | 0.888 (inactive) | 1.01 (inactive) | 0.936 (inactive) | 0.991 (inactive) | 0.993 (inactive) | 1.02 (inactive) | 1.02 (inactive) | 0.884 (inactive)
4 | CC(=O)Nc1ccccc1 [Acetanilide] (20 µM) | 1.1 | 0.998 | 1 | 0.941 | 1.01 (inactive) | 1.03 (inactive) | 1.02 (inactive) | 1.04 (inactive) | 1.02 (inactive) | 0.982 (inactive) | 1.01 (inactive) | 1.05 (inactive)
5 | COc1ccc(-c2cc(=S)ss2)cc1 [Anethole-trithione] (20 µM) | 0.802 | 1.01 | 0.968 | 1.04 | 1.04 (inactive) | 1.18 (inactive) | 1.07 (inactive) | 1.01 (inactive) | 0.972 (inactive) | 1.01 (inactive) | 0.986 (inactive) | 1.07 (inactive)
6 | CC(=O)c1ccc2c(c1)N(CCCN(C)C)c1ccccc1S2 [Acetopromazine maleate salt] (20 µM) | 0.96 | 1 | 0.976 | 0.878 | 1.03 (inactive) | 1.01 (inactive) | 1.01 (inactive) | 1 (inactive) | 1.01 (inactive) | 1.03 (inactive) | 0.983 (inactive) | 1.03 (inactive)
